Only some compounds are listed: those with a hit (about 4.7% of all), similar ones and a draw of the others.
FBA Mtb inh – inhibitors of M. tuberculosis fructose-bisphosphate aldolase. purified M. tuberculosis FBA, fluorescence read-out. inhibition, % at 1 µM. hit rate 2.3% among 360,000. AID 588726; in the data active = inhibition above about 27%;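 note: 0% = vehicle and 100% = reference inhibitor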
CCHF vOTU inh – CCHFV vOTU protease inhibition | hit rate 0.55% among 370,000 | Pep-AMC fluorescence | inhibition, % at 11.5 µM | AID 651958; note: 0% = vehicle wells with enzyme and 100% = no enzyme wells
GDH-TPI counter-1 – counter-screen for M. tuberculosis FBA inhibitors: GDH-TPI coupled enzymes | inhibition, % at 4.8 µM | AID 588335 | GDH-TPI coupled enzyme counterscreen, NADH absorbance | hit rate 1.2% among 360,000;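 note: 0% = DMSO wells and 100% = wells lacking the enzyme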
VHR inh abs – blocks human VHR1 dual specificity phosphatase; inhibition, % at 13.3 µM; hit rate 0.52% among 290,000; P51452; recombinant VHR phosphatase, pNPP absorbance; in the data active = inhibition above about 50%
Target sequence (P51452 whole entry, looked up): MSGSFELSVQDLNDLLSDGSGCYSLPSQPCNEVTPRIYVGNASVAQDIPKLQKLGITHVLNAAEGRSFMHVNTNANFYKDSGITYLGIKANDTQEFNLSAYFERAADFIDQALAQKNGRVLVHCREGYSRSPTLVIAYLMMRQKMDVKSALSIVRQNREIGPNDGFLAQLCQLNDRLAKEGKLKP
RecA intein inh – blocks M. tuberculosis RecA intein splicing | P9WHJ3 | cell-free RecA intein splicing, fluorescence | inhibition, % (concentration not given with the values) | hit rate 0.75% among 290,000 | AID 2221; in the data active = inhibition above about 30%;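 note: 0% = vehicle wells and 100% = reference inhibitor control wells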
3CLpro inhibitor – SARS-CoV 3CLpro protease inhibition; P0C6X7; recombinant SARS-CoV 3CLpro, quenched FRET peptide cleavage; inhibition, % at 6 µM; hit rate 0.14% among 290,000; AID 1706; in the data active = inhibition above about 12%
Mtb FBA confirm – Mtb FBA inhibition, confirmed; inhibition, % at 1 µM; purified M. tuberculosis FBA, fluorescence read-out; hit rate 78% among 5,600; shares compounds with FBA Mtb inh; in the data active = inhibition above about 27%;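 note: 0% = vehicle wells and 100% = reference inhibitor wells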
GDH-TPI counter-2 – inhibits GDH-TPI coupling enzymes, flagging Mtb FBA hits | GDH-TPI coupled enzyme counterscreen, fluorescence | hit rate 81% among 5,600 | shares compounds with FBA Mtb inh | inhibition, % at 1 µM | AID 652141; in the data active = inhibition above about 10%
GDH-TPI dose – inhibits GDH-TPI coupling enzymes in dose response; shares compounds with FBA Mtb inh; GDH-TPI coupled enzyme assay, fluorescence, artifact counterscreen; IC50, µM; hit rate 79% among 170; AID 652145; call rule not given here
* = called active by the depositor. Cut-off read from the data, not from the text of the source, unless noted: active = inhibition above about 30%; inactive = the rest.

Results for CC(=O)c1ccc(Oc2ccc(C(C)=O)cc2)cc1 ?
FBA Mtb inh: -3.9; CCHF vOTU inh: -1.1; GDH-TPI counter-1: -2.2; VHR inh abs: 27.3; RecA intein inh: -0.4; 3CLpro inhibitor: -5.1

What do the screens show for `COc1ccc(S(=O)Cc2ccc(C(=O)NCc3cccc(OC)c3)o2)cc1` (stereo unspecified)?
FBA Mtb inh: 28.6*; CCHF vOTU inh: 9.8; GDH-TPI counter-1: -4.3; VHR inh abs: 2.3; RecA intein inh: 3.8; 3CLpro inhibitor: -4.0; Mtb FBA confirm: 57.7*; GDH-TPI counter-2: 42.0*

Results for NS(=O)(=O)c1cccc(NC(=O)c2ccno2)c1 ?
FBA Mtb inh: -0.5; CCHF vOTU inh: -8.4; GDH-TPI counter-1: -6.3; VHR inh abs: -3.8; RecA intein inh: -2.7; 3CLpro inhibitor: -2.6

How did O=C(O)CCCCCNS(=O)(=O)c1ccc2c3c(cccc13)C(=O)N2 do in these assays?
FBA Mtb inh: 40.5*; CCHF vOTU inh: -78.9; GDH-TPI counter-1: 10.4; VHR inh abs: 7.9; RecA intein inh: -188.4; 3CLpro inhibitor: 0.1; Mtb FBA confirm: 90.3*; GDH-TPI counter-2: 66.7*

Results for CC(C)Cn1c(N)c(C(=O)COC(=O)c2ccc(Cl)cc2)c(=O)n(C)c1=O ?
FBA Mtb inh: -4.6; CCHF vOTU inh: 16.2; GDH-TPI counter-1: 1.2; VHR inh abs: 4.7; RecA intein inh: 5.8; 3CLpro inhibitor: 3.5

Results for COc1ccc2[nH]c3c(=O)n(N)c(C)nc3c2c1 ?
FBA Mtb inh: 106.0*; CCHF vOTU inh: -83.0; GDH-TPI counter-1: 10.2; VHR inh abs: 9.0; RecA intein inh: 2.1; 3CLpro inhibitor: -3.0; Mtb FBA confirm: 157.2*; GDH-TPI counter-2: 136.9*

Results for CCOC(=O)c1ccc2nc(C)c3c(c2c1)OC(C)C3 (stereo unspecified) ?
FBA Mtb inh: 37.7*; CCHF vOTU inh: -31.3; GDH-TPI counter-1: -0.6; VHR inh abs: -12.4; RecA intein inh: 0.9; 3CLpro inhibitor: 0.8; Mtb FBA confirm: 175.3*; GDH-TPI counter-2: 130.3*

What do the screens show for `COc1ccc2oc(=N)c(-c3nnc4n3CCCCC4)cc2c1`?
FBA Mtb inh: 32.4*; CCHF vOTU inh: -53.6; GDH-TPI counter-1: 5.3; VHR inh abs: 10.5; RecA intein inh: -16.5; 3CLpro inhibitor: -1.0; Mtb FBA confirm: 17.5; GDH-TPI counter-2: 8.5; GDH-TPI dose: >10

Results for Cc1noc(NS(=O)(=O)c2ccc(N/C=C\C(=O)c3ccncc3)cc2)c1C ?
FBA Mtb inh: -2.3; CCHF vOTU inh: 8.3; GDH-TPI counter-1: 19.6; VHR inh abs: -10.2; RecA intein inh: 1.3; 3CLpro inhibitor: 0.7

Results for Cc1cc(OC(C)C(=O)NCc2ccccn2)c2c(C)c(C)c(=O)oc2c1 (stereo unspecified) ?
FBA Mtb inh: 43.6*; CCHF vOTU inh: -12.1; GDH-TPI counter-1: 10.3; VHR inh abs: 29.6; RecA intein inh: -0.9; 3CLpro inhibitor: -0.2; Mtb FBA confirm: active; GDH-TPI counter-2: 172.8*

What do the screens show for `CCCCCCSc1ccc(-c2nc3ccc(C)cn3c2NCc2ccccc2)cc1OC`?
FBA Mtb inh: 37.8*; CCHF vOTU inh: -5.7; GDH-TPI counter-1: 17.4; RecA intein inh: -0.6; Mtb FBA confirm: 146.3*; GDH-TPI counter-2: 109.7*

Results for Nc1nc(SCC(=O)Nc2ccc(S(N)(=O)=O)cc2)n[nH]1 ?
FBA Mtb inh: 0.9; CCHF vOTU inh: -4.2; GDH-TPI counter-1: 7.3; VHR inh abs: 26.9; RecA intein inh: -2.3; 3CLpro inhibitor: 3.8

What do the screens show for `CCOc1ccc2c(C)cc(=O)oc2c1OCC`?
FBA Mtb inh: 9.9; CCHF vOTU inh: -13.0; GDH-TPI counter-1: 12.4; VHR inh abs: 6.4; RecA intein inh: 0.0; 3CLpro inhibitor: 2.8

What do the screens show for `CCOC(=O)N1CCN(CC(O)COC2CC(C)CCC2C(C)C)CC1` (stereo unspecified)?
FBA Mtb inh: 34.0*; CCHF vOTU inh: 15.0; GDH-TPI counter-1: 2.0; VHR inh abs: 17.1; RecA intein inh: -1.2; 3CLpro inhibitor: 1.8; Mtb FBA confirm: 13.1; GDH-TPI counter-2: -7.2; GDH-TPI dose: >10

Compound activity as filed in PubChem.
